# Source: PubChem
# G9a block: G9a (human) methyltransferase inhibition; Q96KQ7; Potency, µM (series often up to 102 µM), inactives show top-dose activity, negative = inhibition, usual class: inhibitors; G9a H3K9 monomethylation, AlphaScreen, 2 h; AID 504332; actives 8.8% (n = 350,000); note: % is set by controls: 0 for no effect and ±100 for the full control effect; nearly all actives have a fitted effect of over 75% in size
#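 AlphaScreen read-out: biotin-H3K9 peptide (500 nM) methylation by 20 nM enzyme with 20 uM SAM, 2 h at room temperature after 15 min compound preincubation; anti-monomethyl H3K9 antibody plus donor/acceptor beads, 10 min dark.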
# JMJD2A Tudor: inhibitors of human JMJD2A Tudor domain | Potency, µM (titrated, usually from 114 µM), for the others: at the top dose activity change, negative = inhibition, most hits filed as inhibitors | actives 4.4% (n = 390,000) | AlphaScreen JMJD2A-Tudor / H3K4me3 peptide binding; note: % is set by controls: 0 for no effect and ±100 for the full control effect; nearly all actives have a fitted effect of over 50% in size
# L3MBTL1 inh: blocks human L3MBTL1; Q9Y468; AlphaScreen L3MBTL1–H3K9me1 peptide binding; Potency, µM (titrated, usually from 57.1 µM), for the others: at the top dose activity, negative = inhibition, hits mostly inhibitors; actives 0.66% (n = 230,000); AID 485360; note: % is set by controls: 0 for no effect and ±100 for the full control effect; nearly all actives have a fitted effect of over 60% in size
# Target sequence (Q9Y468 whole entry, looked up): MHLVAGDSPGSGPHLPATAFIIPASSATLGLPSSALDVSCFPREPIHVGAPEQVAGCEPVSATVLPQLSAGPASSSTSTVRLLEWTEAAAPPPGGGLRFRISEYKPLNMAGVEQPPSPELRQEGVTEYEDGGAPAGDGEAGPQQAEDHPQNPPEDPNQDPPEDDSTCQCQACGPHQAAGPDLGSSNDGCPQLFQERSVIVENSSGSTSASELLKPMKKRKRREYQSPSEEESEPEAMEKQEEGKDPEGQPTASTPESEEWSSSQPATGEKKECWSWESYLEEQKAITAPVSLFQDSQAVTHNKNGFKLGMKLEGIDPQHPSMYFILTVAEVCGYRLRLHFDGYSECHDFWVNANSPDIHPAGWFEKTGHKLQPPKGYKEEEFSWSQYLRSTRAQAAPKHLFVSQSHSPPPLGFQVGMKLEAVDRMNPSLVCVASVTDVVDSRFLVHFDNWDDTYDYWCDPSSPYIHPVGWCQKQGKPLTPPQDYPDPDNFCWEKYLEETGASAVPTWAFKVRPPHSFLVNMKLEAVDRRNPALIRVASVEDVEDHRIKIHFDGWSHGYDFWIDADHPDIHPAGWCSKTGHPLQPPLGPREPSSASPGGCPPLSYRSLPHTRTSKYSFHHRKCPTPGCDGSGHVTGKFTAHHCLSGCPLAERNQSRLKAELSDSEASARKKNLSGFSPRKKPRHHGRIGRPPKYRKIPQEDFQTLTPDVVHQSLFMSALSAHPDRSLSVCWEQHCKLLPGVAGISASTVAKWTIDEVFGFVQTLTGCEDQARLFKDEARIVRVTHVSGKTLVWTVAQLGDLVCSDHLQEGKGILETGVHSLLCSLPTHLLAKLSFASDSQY
#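 L3MBTL1 (50 nM) pre-complexed 30 min with biotinylated H3(1-15)K9me1 peptide (75 nM), then compounds added for 30 min at room temperature; AlphaScreen streptavidin donor/nickel chelate acceptor beads (10 ug/mL final) read after 30 min dark incubation.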
# BAZ2B block: blocks human BAZ2B; Q9UIF8; AlphaScreen BAZ2B-H3K14Ac peptide displacement; Potency, µM (highest dose often 114 µM), without a hit: at the highest dose activity change, negative = inhibition, hits mostly inhibitors; actives 4.4% (n = 360,000); note: % is set by controls: 0 for no effect and ±100 for the full control effect; nearly all actives have a fitted effect of over 60% in size
#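 BAZ2B (50 nM) with biotin-H3(5-23)K14Ac peptide (50 nM) in PBS pH 7.4, 0.01% Tween-20, preformed 30 min, then compound 30 min at room temperature; top concentration 110uM. AlphaScreen streptavidin donor/nickel chelate acceptor beads (10 ug/mL final), 20 min dark, signal read.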
# HP1b chromo inh: blocks HP1-beta chromodomain binding to methylated histone tails. P83916. AlphaScreen HP1-beta / biotin-H3K9me3 peptide binding. Potency, µM (doses to about 114 µM), without a hit: at the highest dose activity change, negative = inhibition, hits mostly inhibitors. actives 0.56% (n = 390,000). AID 540317; note: nearly all actives have a fitted effect of over 70% in size
#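 AlphaScreen: HP1-beta (50 nM) preformed 30 min with biotin-H3(1-18)K9me3 peptide (50 nM) in PBS pH 7.4, 0.01% Tween-20. Compound added for 30 min at RT, then streptavidin donor/nickel chelate acceptor beads (10 ug/mL) for 30 min.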
# Active calls of the source: *; u = inconclusive; x = no result shown; ! = not confirmed by another sample; [ ] = dose if it differs, or a comment. A selection: hits, their analogues and other compounds. The true share with any hit is near 11%. Calls come from the whole dose curve; as a rule, active = well fitted inhibition curve with a large enough effect; inconclusive = small, poorly fitted or top-dose-only effect; inactive = no such curve, though single readings can be large or run the other way. Potency is the fitted concentration of half-maximal effect.
SMILES,G9a block,JMJD2A Tudor,L3MBTL1 inh,BAZ2B block,HP1b chromo inh
CNc1nc(N)c([N+](=O)[O-])c(N2CCCCCC2)n1,8%[2.33 µM],-19%,x,-19%,24%
Fc1cccc(C[n+]2csc3ccccc32)c1,11µM*,79µM*,-12%,u,18%
Cc1nc(NC(=O)CN2CCOCC2)sc1C(=O)N(C)C,u,16µM*,4%,-20%,18%
Cc1ccn2c(=O)cc(COc3ccc(NC(=O)COc4ccc(Cl)cc4)cc3)nc2c1,15%[59 µM],-4%,x,6%,26%[57 µM]
CC(C)[C@H](NC(=O)CCCn1nnc2ccccc2c1=O)C(=O)O,x,-1%,8%,0%,42%
Nc1cc(Cl)ccc1C(=O)OCC(=O)NCC1CCCO1 (stereo unspecified),x,-13%,2%,x,25%
Cc1ccc(NC(=O)c2ccc(-c3ccccc3)s2)cc1,3%[59 µM],-7%,x,-2%,22%
O=C1Nc2cc(C(=O)NCCCN3CCCC3)ccc2S/C1=C/c1ccccc1F,14µM*,u,x,-38%,-10%[57 µM]
OCCN1CCN(C(c2ccccc2Cl)c2sc3nc(-c4ccco4)nn3c2O)CC1 (stereo unspecified),u,-12%,x,-4%,27%
COc1ccc(-c2cc(-c3ccc(OC)cc3)[nH]n2)cc1,6%[59 µM],u,-6%,-8%,5%
O=C(NCc1ccco1)c1cccnc1-c1nc2ccccc2s1,u,79µM*,-7%,-34%,u
COCCNC(=S)N1CCC(c2nc(-c3ccc(N(C)C)cc3)no2)CC1,u,u,u,56µM*,-33%
O=c1nc(Nc2ccccc2)oc2ccccc12,0%,-9%,x,-11%,33%
COc1ccc(CN2CCN(C(=O)c3cccc4ccccc34)CC2)cc1Br,28µM*,18µM*,-7%,50µM*,-17%
O=C(c1ccncc1)N1CCN(C(=O)c2cccc3ccccc23)CC1,-6%[59 µM],-11%,-1%,-19%,39%
COc1ccc(CN2C(=O)/C(=C/c3ccc(-c4ccc(Cl)c(C(=O)O)c4)o3)SC2=S)cc1,32µM*,x,x,u,x
Cc1ccc(NC(=O)CNCCCN2CCOCC2)cc1S(=O)(=O)N1CCCCC1,14µM*,18µM*,-20%,50µM*,u
COc1cccc(NC(=O)CC2C(=O)OCCN2Cc2ccccc2)c1 (stereo unspecified),-32%[59 µM],-8%,x,0%,87%
CCN(CC)C(C)CN1c2ccccc2Sc2ccccc21 (stereo unspecified),5µM*!,x,x,x,x
O=C(/C=C\N1CCOCC1)c1ccc(Br)cc1,-12%,-9%,-1%,-4%,30%
O=C1Nc2ccccc2C1Cc1ccc(OC(F)(F)F)cc1 (stereo unspecified),1%,-11%,x,3%,39%
COc1ccccc1CNC(=O)COC(=O)c1ccc(C)c(S(=O)(=O)N2CCOCC2)c1,4%[0.501 µM],6%,-1%,1%,28%
CC1CCc2c(sc(NC(=O)Cn3nnc(-c4ccc(C(F)(F)F)cc4)n3)c2C#N)C1 (stereo unspecified),-19%[59 µM],u,x,-38%,4%
CN(C(=S)NC(=O)C1CC1)c1ccc(O)cc1,u,89µM*,8%,-2%,-39%
CCn1cc(S(=O)(=O)c2ccc(OC)cc2)c(=O)c2cc(F)c(N3CCC(C)CC3)cc21,-2%[59 µM],-8%,x,1%,14%
SMILES,G9a block,JMJD2A Tudor,L3MBTL1 inh,BAZ2B block,HP1b chromo inh
COc1cccc2sc3ccc(C#CC4(N)CCCCC4)cc3c(=O)c12,x,-29%,-3%,-13%,36%
Nc1nc(NCc2ccc(Cl)cc2)c2[nH]cnc2n1,x,-27%,x,x,11%
O=[N+]([O-])c1ccc(O)c(N=Cc2sc3ccccc3c2O)c1,45µM*,45µM*,-17%,14µM*,-35%
COC(=O)c1sc(=S)n(-c2ccccc2OC)c1N,35µM*,44%,-10%,-6%,15%
COc1cccc(C2C(C(=O)c3sc(C)nc3C)=C(O)C(=O)N2CCN2CCOCC2)c1OC (stereo unspecified),u,-13%,6%,u,22%
CC(C)(C)c1ccc(Oc2nc3ccccn3c(=O)c2/C=C(\C#N)c2nc3ccccc3s2)cc1,u,-1%,x,0%,62%
Cc1ccc(S(=O)(=O)Nc2ccc(-c3ccc(N4CCCCCC4)nn3)cc2)c(C)c1,-8%[59 µM],-25%,x,-12%,1%[57 µM]
NS(=O)(=O)c1cccc(NC(=O)COC(=O)Cc2ccc(S(=O)(=O)N3CCCCC3)s2)c1,45µM*,-26%,-2%,u,38%
CCCCOc1ccc(OCCCN2CCOCC2)cc1,-37%[2.33 µM],-18%,-9%,-37%,25%
CC(C)CN(CC(C)C)C1=N/C(=C\c2ccco2)C(=O)N1c1ccccc1,u,-22%,-15%,-29%[57.1 µM],-12%
CCCCCCOc1ccc(-c2nc3ccc(Br)cc3c(=O)o2)cc1,-1%[59 µM],-12%,x,-1%,12%
Cc1cccc(NC(=O)CN2C(=O)N/C(=C/c3cc(C)n(C)c3C)C2=O)c1,56µM*,-28%,-37%,u,18%
O=C(CN1CCN(S(=O)(=O)c2ccc(Cl)cc2)CC1)Nc1ccc(N2CCOCC2)cc1,56µM*,-21%,0%,-27%,16%
COCCNC(=O)Cn1cc(C(=S)N2CCOCC2)c2ccccc21,35µM*,-6%,1%,-25%,-13%
COc1ccc(C2=NS(=O)(=O)N(C)C(C(=O)Nc3ccc(OC)c(OC)c3)=C2)cc1,35µM*,u,-12%,u,-22%
CCn1c(SCC(=O)Nc2ccc(N(C)C)cc2)nnc1-c1cccc(C)c1,7.1µM*,u,-9%,u,-22%
COC(=O)c1[nH]c2cccc(OC)c2c1NC(=O)CCN1CCSCC1,5%,6%,2%,1%,35%
CCc1ccccc1NC(=O)CNC(=O)CCc1nc2sc3c(c2c(=O)[nH]1)CCCC3,u,u,u,50µM*,-4%
Cc1ccc(NC(=O)CN2C(=O)S/C(=C\c3ccccn3)C2=O)cc1,-12%[59 µM],-3%,14%,4%,37%
CN1CCN(c2ccccc2NC(=O)c2ccc(-c3ccc(Cl)cc3Cl)o2)CC1,45µM*,u,x,u,4%
COc1ccc(S(=O)(=O)N2CCN(Cc3cc(OC)c(O)c(OC)c3)CC2)cc1,7.1µM*,22µM*,x,50µM*,u
CCOc1ccccc1-c1nnc2n1N=C(c1ccc(OC)c(OC)c1)CS2,x,-30%,x,x,x
